For nine compounds, composite z-score, composite Z-score and z-score results are on record in PubChem BioAssay.

One assay has as its target Albumin (Bos taurus) (UniProt P02769). The assay is described as follows: bovine serum albumin binders on microarray, profiling panel, artefact control for SMM control protein annotation, biochemical, small-molecule microarray, Alexa647 label, 635/667 nm fluorescence (AID 1118).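 Further: score merges 667 nm emission intensity and signal-to-noise per printed compound spot.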 The note with it: BSA-A647 binding, fluorescence 635 nm, higher = more signal.
Assay [1] in a line: small-molecule microarray binders of probe aXIP, primary screen, biochemical, NeuroSMM set, 635/667 nm fluorescence (AID 1119).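 Further: probe is the protein aXip251-270 applied at 1 µg/mL to compound-printed slides; binding of probe to printed compounds measured as 667 nm fluorescence plus signal to noise.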 The conditions noted are these: higher = more signal, called active from +8 up or from −8 down.
Assay [2] can be described thus: small-molecule binders of probe aNOTCH3, primary screen, biochemical, small-molecule microarray, 635/667 nm fluorescence (AID 1120).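 Further: probe is a biotin-tagged antibody raised against NOTCH3 rather than NOTCH3 protein; score merges spot fluorescence near 667 nm with spot signal to noise.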 The conditions noted are these: higher = more signal.
Assay [3] is described as follows: small-molecule binders of probe aNOTCH2, primary screen, biochemical, small-molecule microarray, 635/667 nm fluorescence (AID 1121).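 Further: score merges feature fluorescence read at 667 nm with its signal to noise.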 The note with it: higher = more signal.
The target of assay [4] is Carbonic anhydrase 2 (Homo sapiens) (UniProt P00918). Description: CAII small-molecule binders, profiling panel, biochemical, small-molecule microarray, Alexa647-labelled CAII (AID 1122). The conditions noted are these: CAII-A647 binding fluorescence, higher = more signal.
The nature of assay [5]: COS7 lysate on small-molecule microarray, probe aHis, 635 nm (AID 1123).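 Further: z-score combines 667nm fluorescence intensity with signal-to-noise per printed compound spot.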 The note with it: COS7 cell lysate, fluorescence, higher = more signal.
A short description of assay [6]: compound binding in COS7 lysate, probe aLAP1, primary screen, cell lysate, small-molecule microarray (AID 1124).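 Further: lysate comes from COS7 cells expressing LAP1 and is applied at 0.3 µg/mL; score merges spot fluorescence near 667 nm with signal-to-noise over triplicate slides.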 The conditions noted are these: probe aLAP1, fluorescence, higher = more signal.
The test system of another assay is Sam68 (KHDRBS1). Description: Sam68 small-molecule binders, primary screen, biochemical, small-molecule microarray, 635 nm fluorescence (AID 1125).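 Further: score merges 667 nm channel intensity with signal to noise over triplicate slides.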 The conditions noted are these: small-molecule microarray binding, higher = more signal.
In assay [7] the test system is Chordin-like protein 2 (CHRDL2). The assay is described as follows: CHRDL2 small-molecule binders, primary screen, biochemical, small-molecule microarray, 635 nm fluorescence (AID 1126).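 Further: printed compound slides probed with Chrdl2 protein at 4 µg/mL for 1 h at 4 C; score merges 667 nm emission intensity with signal to noise over three replicate slides.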 The conditions noted are these: small-molecule microarray binding, fluorescence 635 nm; higher = more signal.
For assay [8], the target named is Concanavalin-A (Canavalia ensiformis) (UniProt P02866). Description: ConA small-molecule binders, primary screen, artefact control for SMM control protein annotation, biochemical, small-molecule microarray, Alexa647 label, 635 nm (AID 1127).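 Further: z combines 667 nm emission intensity with signal-to-noise across three replicate slides.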 The conditions noted are these: ConA-A647 binding fluorescence, higher = more signal.
The nature of assay [9]: anti-His antibody binders, primary screen, artefact control for SMM control protein annotation, biochemical, small-molecule microarray, 635 nm fluorescence (AID 1128).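 Further: score merges feature fluorescence with signal-to-noise for each printed compound spot.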 The note with it: anti-His Alexa647 antibody binding, higher = more signal.
In assay [10] the test system is Human papillomavirus type 1a E7 protein (residues 1-88). The assay is described as follows: HPV1a E7 small-molecule binders, primary screen, biochemical, small-molecule microarray, residues 1-88, 635 nm (AID 1129). The note with it: small-molecule microarray binding, fluorescence 635 nm; higher = more signal.
Assay [11] deals with Focal adhesion kinase 1 (Homo sapiens) (UniProt Q05397). Description: small-molecule microarray binders of FAK, primary screen, biochemical, 635/667 nm fluorescence, BSA, DTT (AID 1130).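 Further: composite of spot emission at 667 nm and signal to noise over triplicate slides.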 The note with it: PTK2 binding, 635 nm fluorescence, higher = more signal.
Assay [12] relates to Fibrinogen (Alexa647-labelled). The assay is described as follows: fibrinogen binders on compound microarrays, profiling panel, artefact control for SMM control-protein annotation, biochemical, small-molecule microarray, 635/667 nm fluorescence (AID 1131).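 Further: z-score merges 667 nm fluorescence with per-spot signal-to-noise over triplicate slides.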 The conditions noted are these: fibrinogen-A647 binding fluorescence, higher = more signal.
Assay [13] addresses Follistatin (Homo sapiens) (UniProt P19883). The assay is described as follows: follistatin binders on small-molecule microarrays, primary screen, biochemical, small-molecule microarray, 635/667 nm fluorescence (AID 1132). The note with it: FST binding, 635 nm fluorescence, higher = more signal.
For assay [14], the target named is Fibroblast growth factor 2 (Homo sapiens) (UniProt P09038). The assay is described as follows: FGF2 binders on small-molecule microarrays, primary screen, biochemical, small-molecule microarray, 635/667 nm fluorescence (AID 1133). The note with it: small-molecule microarray binding, FGF2, fluorescence 635/667; higher = more signal.
Assay [15] is described as follows: mitochondrial membrane potential change in A549 cells, profiling panel, cell-based, JC-1 fluorescence, basal, 24 h, 100 nL (AID 1138).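 Further: A549 lung adenocarcinoma cells under basal conditions with no added stimulus; test concentration not given here.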 The note with it: higher = more signal.
The test system of another assay is Lefty1. Description: Lefty1 binders on small-molecule microarrays, primary screen, biochemical, small-molecule microarray, 635/667 nm fluorescence (AID 1139). The conditions noted are these: small-molecule microarray binding, fluorescence 635/667; higher = more signal.
Assay [16] concerns wheat germ agglutinin (Triticum aestivum), Alexa647-labelled. The assay is described as follows: wheat germ agglutinin binders on compound microarrays, profiling panel, artefact control for SMM control-protein annotation, biochemical, small-molecule microarray, 635/667 nm fluorescence (AID 1140).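 Further: score merges 667 nm feature emission with signal to noise over triplicate slides.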 The conditions noted are these: WGA-A647 binding, 635 nm fluorescence, higher = more signal.

For assay [17], the target named is Luciferin 4-monooxygenase (Photinus pyralis) (UniProt P08659). Description: firefly luciferase enzyme inhibitors, primary screen, biochemical, luminescence, purified enzyme, 2006 set (AID 1141).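 Further: cell-free assay with purified firefly luciferase at 100 ng per well in PBS; test concentration not given here.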 The note with it: SteadyGlo luminescence, 30 min, higher = more signal, called active from +8 up or from −8 down.

Active and inactive are the calls of the source.

Concanavalin-A (Canavalia ensiformis), sequence (P02866 whole entry, looked up): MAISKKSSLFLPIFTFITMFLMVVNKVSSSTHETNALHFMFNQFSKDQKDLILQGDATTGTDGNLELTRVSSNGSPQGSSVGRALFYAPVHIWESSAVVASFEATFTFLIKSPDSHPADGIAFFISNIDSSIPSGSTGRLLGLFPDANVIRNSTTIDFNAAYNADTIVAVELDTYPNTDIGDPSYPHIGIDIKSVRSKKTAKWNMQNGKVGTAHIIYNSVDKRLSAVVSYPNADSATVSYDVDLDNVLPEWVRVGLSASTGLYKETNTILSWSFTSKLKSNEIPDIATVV
Luciferin 4-monooxygenase (Photinus pyralis), sequence (P08659 whole entry, looked up): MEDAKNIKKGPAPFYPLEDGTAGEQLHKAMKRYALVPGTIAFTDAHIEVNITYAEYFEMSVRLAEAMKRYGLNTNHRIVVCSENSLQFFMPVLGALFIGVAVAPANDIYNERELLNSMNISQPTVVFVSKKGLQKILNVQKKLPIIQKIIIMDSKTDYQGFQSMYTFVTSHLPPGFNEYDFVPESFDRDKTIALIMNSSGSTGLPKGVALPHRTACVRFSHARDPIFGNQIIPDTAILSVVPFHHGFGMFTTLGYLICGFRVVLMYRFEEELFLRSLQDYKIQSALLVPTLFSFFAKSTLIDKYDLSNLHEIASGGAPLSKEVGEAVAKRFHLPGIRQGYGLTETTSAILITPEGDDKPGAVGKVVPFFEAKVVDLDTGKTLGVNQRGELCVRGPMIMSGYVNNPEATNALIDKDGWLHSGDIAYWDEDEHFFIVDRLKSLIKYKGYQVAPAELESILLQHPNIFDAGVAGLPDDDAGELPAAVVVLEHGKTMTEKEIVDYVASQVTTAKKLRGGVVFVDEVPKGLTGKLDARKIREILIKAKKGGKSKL
Fibroblast growth factor 2 (Homo sapiens), sequence (P09038 whole entry, looked up): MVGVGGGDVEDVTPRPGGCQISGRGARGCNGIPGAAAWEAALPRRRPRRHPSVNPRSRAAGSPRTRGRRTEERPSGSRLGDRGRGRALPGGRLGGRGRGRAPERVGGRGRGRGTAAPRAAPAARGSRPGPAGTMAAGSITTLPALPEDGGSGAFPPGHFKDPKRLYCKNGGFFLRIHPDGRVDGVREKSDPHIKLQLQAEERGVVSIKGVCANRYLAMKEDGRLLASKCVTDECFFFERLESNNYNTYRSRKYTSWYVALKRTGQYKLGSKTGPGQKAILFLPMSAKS
Follistatin (Homo sapiens), sequence (P19883 whole entry, looked up): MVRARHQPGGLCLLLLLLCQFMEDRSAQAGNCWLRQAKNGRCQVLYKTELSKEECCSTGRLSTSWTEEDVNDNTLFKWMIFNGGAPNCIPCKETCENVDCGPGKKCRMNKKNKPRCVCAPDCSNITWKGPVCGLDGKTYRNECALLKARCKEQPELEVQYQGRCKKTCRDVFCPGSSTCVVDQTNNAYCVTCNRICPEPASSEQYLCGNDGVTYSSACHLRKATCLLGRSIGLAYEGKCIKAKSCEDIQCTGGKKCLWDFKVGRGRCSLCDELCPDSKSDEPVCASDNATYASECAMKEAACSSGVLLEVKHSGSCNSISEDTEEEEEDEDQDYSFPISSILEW
Albumin (Bos taurus), sequence (P02769 whole entry, looked up): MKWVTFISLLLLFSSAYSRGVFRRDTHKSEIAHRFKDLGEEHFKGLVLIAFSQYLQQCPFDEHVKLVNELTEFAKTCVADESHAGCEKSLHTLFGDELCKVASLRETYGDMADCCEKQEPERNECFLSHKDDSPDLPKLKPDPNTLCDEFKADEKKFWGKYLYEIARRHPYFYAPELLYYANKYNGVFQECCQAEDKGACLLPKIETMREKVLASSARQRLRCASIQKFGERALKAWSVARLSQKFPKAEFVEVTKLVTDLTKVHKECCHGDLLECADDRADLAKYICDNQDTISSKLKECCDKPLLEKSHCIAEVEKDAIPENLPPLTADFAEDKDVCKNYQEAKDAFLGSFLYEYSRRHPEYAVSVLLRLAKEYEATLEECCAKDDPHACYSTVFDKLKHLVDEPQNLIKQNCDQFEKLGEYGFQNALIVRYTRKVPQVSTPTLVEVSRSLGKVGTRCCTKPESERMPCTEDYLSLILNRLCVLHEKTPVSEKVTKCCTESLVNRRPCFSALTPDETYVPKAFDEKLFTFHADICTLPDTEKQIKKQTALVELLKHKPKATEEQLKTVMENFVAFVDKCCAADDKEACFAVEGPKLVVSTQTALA
Focal adhesion kinase 1 (Homo sapiens), sequence (Q05397 whole entry, looked up): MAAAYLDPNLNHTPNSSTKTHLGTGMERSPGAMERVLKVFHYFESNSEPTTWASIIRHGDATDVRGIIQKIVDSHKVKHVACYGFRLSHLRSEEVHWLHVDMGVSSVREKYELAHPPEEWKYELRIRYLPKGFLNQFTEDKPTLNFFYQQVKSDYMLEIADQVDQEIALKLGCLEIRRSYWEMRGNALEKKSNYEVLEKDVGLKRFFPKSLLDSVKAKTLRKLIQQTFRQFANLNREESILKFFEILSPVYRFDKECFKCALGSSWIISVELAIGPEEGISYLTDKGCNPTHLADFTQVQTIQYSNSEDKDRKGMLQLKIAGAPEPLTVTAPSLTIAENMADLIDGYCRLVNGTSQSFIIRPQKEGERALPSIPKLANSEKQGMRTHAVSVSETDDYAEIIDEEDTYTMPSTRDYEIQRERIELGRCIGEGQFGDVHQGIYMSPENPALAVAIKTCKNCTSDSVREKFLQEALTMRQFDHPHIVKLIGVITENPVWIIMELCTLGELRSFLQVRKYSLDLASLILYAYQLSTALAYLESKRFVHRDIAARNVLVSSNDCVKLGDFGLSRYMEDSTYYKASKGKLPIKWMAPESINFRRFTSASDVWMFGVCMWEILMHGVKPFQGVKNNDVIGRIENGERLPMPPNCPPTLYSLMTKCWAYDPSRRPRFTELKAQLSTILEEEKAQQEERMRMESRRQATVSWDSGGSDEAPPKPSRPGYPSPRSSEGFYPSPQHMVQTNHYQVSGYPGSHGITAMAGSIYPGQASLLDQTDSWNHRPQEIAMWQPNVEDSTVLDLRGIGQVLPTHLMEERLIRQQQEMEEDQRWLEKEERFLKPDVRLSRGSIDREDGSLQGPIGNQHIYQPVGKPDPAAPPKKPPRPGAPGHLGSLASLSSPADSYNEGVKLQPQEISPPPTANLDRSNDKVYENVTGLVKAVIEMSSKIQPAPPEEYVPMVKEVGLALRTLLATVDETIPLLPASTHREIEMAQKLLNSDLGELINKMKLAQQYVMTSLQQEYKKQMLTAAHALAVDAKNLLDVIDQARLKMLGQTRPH

For `O=C1c2ccccc2[C@](Cc2ccccc2I)(C(=O)NCC(F)(F)F)[C@H](c2ccc(CO)cc2)N1Cc1ccccc1C(F)(F)F`, the composite z-score with Albumin (Bos taurus) is 0.89; in assay [2], -0.099; in assay [3] it was -0.175; in assay [4] it was 0.411; in assay [5], 1.58; in assay [6] it was 0.494. Further, the composite z-score in the assay on Sam68 (KHDRBS1) was 1.32; in [7], -0.324; in [8] it was 0.609; in [9], 0.722; in assay [10], 1.22; in assay [11], 0.857. In addition, the composite z-score in [12] stood at 0.351; in [13], 0.678; in [14] it was 0.381; in the assay with Lefty1, 0.108; in [16], 0.479. Besides, the composite Z-score in assay [1] was 0.34 (inactive). Moreover, the z-score in assay [15] is 1.67; in assay [17] it was -0.956 (inactive).
Regarding `CC(=O)NCCCC[C@@H]1NC(=O)[C@@H]2C[C@H](C(=O)NCc3ccc(F)cc3)[C@H](c3cccc(OCCO)c3)N2C1=O`, the composite z-score with Albumin (Bos taurus) is 0.188; in [2], -0.226; in [3] it was 0.0383; in assay [4] it was 0.659; in assay [5], 1.07; in [6], 0.19. Also, the composite z-score with Sam68 (KHDRBS1) was 0.506; in assay [7], 0.174; in assay [8] it was 0.474; in assay [9], 1.6; in assay [10], 0.308; in assay [11], -0.135. In addition, the composite z-score in assay [12] was 0.371; in [13], 1.3; in [14], 1.7; with Lefty1, 0.115; in assay [16], -0.087. The composite Z-score in assay [1] is 0.328 (inactive). The z-score was 1.25 in assay [15] and -0.425 (inactive) in assay [17].
As for `CCN1C(C)=C(C(=O)OC)[C@@H](c2ccccc2)N2C(=O)[C@@]3(C(=O)OC)O[C@@]12[C@@H]1C(=O)N(c2ccccc2)C(=O)[C@@H]13`, the composite z-score is 0.846 in the assay with Albumin (Bos taurus); -0.055 in assay [2]; -0.153 in assay [3]; 0.66 in assay [4]; 0.463 in assay [5]; 0.581 in assay [6]. Moreover, the composite z-score with Sam68 (KHDRBS1) turned out to be 1.14; in assay [7], 0.522; in assay [8], 0.744; in assay [9], 1.44; in assay [10] it was 0.678; in [11] it was 0.231. Further, the composite z-score in assay [12] turned out to be 0.389; in [13], 0.462; in [14] it was 1.51; in the assay on Lefty1, 1.27; in assay [16], 0.238. Further, in assay [1], the composite Z-score was -0.0754 (inactive). The z-score was 0.507 in assay [15] and -0.569 (inactive) in [17].
In the case of `C=C[C@H](OC)[C@@H](OC(=O)Nc1ccc(SC)cc1)c1ccc(OC)c(O)c1`, the composite z-score with Albumin (Bos taurus) is -1.37; in [2], -0.403; in assay [3] it was -0.183; in assay [4] it was 0.1; in [5] it was 0.677; in assay [6], -0.245. The composite z-score in the assay on Sam68 (KHDRBS1) is 0.347; in assay [7], -0.998; in [8] it was -0.473; in [9] it was -0.548; in assay [10], -0.19; in [11] it was -0.0802. Also, the composite z-score in assay [12] was -0.666; in assay [13], -0.466; in [14] it was -0.896; with Lefty1, -0.541; in [16] it was -1.51. Also, in assay [1], the composite Z-score is 0.157 (inactive). The z-score in assay [15] was 0.52; in assay [17] it was -2.18 (inactive).
Turning to `O=C1c2ccccc2[C@](Cc2ccccc2I)(C(=O)O)[C@H](c2ccc(CO)cc2)N1C1CCCCC1`, the composite z-score was 0.823 in the assay with Albumin (Bos taurus); 0.447 in assay [2]; -0.0708 in [3]; 0.739 in assay [4]; 3.57 in [5]; 0.589 in assay [6]. The composite z-score was 1.3 in the assay with Sam68 (KHDRBS1); -0.423 in assay [7]; 1.21 in [8]; 1.52 in [9]; 1.24 in [10]; 0.398 in assay [11]. For the same compound, the composite z-score in [12] was determined as 0.801; in [13], 1.33; in assay [14], 1.06; with Lefty1, 0.4; in assay [16], 1.13. In addition, the composite Z-score in assay [1] was 0.222 (inactive). Moreover, the z-score is -0.254 in [15] and -0.757 (inactive) in assay [17].
As for `CCCNC(=O)[C@@H]1c2ccccc2C(=O)N(C2CCCCC2)[C@H]1c1ccc(CO)cc1`, the composite z-score is 0.334 in the assay with Albumin (Bos taurus); 0.103 in assay [2]; -0.106 in assay [3]; 0.293 in assay [4]; 2.72 in assay [5]; 0.711 in assay [6]. The composite z-score in the assay with Sam68 (KHDRBS1) turned out to be 1.29; in assay [7], 0.179; in assay [8] it was 1.03; in [9], 2.26; in [10], 1.22; in assay [11], 0.798. For the same compound, the composite z-score in assay [12] was 0.958; in [13], 0.927; in assay [14] it was 0.915; with Lefty1, 0.443; in [16] it was 0.795. In addition, the composite Z-score in assay [1] is 0.474 (inactive). Also, the z-score in [15] is 0.888; in [17], 0.311 (inactive).
As to `CC(=O)NCCCC[C@@H]1NC(=O)[C@@H]2C[C@H](C(=O)NCCCCCNC(=O)CS)[C@H](c3ccc(O)cc3)N2C1=O`, the composite z-score was -0.0591 in the assay with Albumin (Bos taurus); -0.282 in [2]; -0.203 in assay [3]; 0.497 in assay [4]; 0.534 in assay [5]; -0.377 in [6]. Also, the composite z-score with Sam68 (KHDRBS1) is -0.0077; in assay [7], -0.13; in [8], -0.579; in assay [9], 0.133; in [10] it was -0.265; in assay [11] it was -0.295. In addition, the composite z-score was -0.786 in assay [12]; 1.44 in assay [13]; 0.746 in [14]; 1.4 with Lefty1; -0.802 in assay [16]. Besides, in [1], the composite Z-score is 1.43 (inactive). Moreover, the z-score in assay [15] was 1.18; in assay [17] it was -1.88 (inactive).
In the case of `COCCCNC(=O)[C@@]1(c2ccc([N+](=O)[O-])cc2)CC(=O)N(C2CCCCC2)[C@@H]1c1ccc(CO)cc1`, the composite z-score was 0.502 with Albumin (Bos taurus); -0.391 in assay [2]; -0.272 in assay [3]; 0.672 in [4]; 2.28 in assay [5]; 1.63 in assay [6]. Besides, the composite z-score is 0.0163 with Sam68 (KHDRBS1); -0.264 in [7]; -0.194 in assay [8]; 1.13 in assay [9]; 0.542 in [10]; 0.643 in [11]. Besides, the composite z-score was -0.523 in assay [12]; -0.0809 in [13]; 0.269 in assay [14]; -1.4 in the assay with Lefty1; -0.273 in assay [16]. In addition, the composite Z-score in assay [1] is -0.0867 (inactive). For the same compound, the z-score in assay [15] was 0.612; in [17] it was -0.501 (inactive).
Turning to `C=C(CCCC)/C(=C/C[C@@H](OC(=O)c1ccncc1)c1cccc(OCCO)c1)c1cc(C(=O)OC)ccc1OC`, the composite z-score with Albumin (Bos taurus) is 0.6; in [2], 0.0893; in assay [3], -0.0974; in assay [4] it was 0.57; in assay [5], 2.84; in [6] it was 1.05. Besides, the composite z-score was determined as 1.19 with Sam68 (KHDRBS1); 0.287 in assay [7]; 1.11 in [8]; 0.541 in assay [9]; 1.17 in assay [10]; 0.0708 in assay [11]. Also, the composite z-score amounted to 0.939 in [12]; 1.12 in [13]; 0.627 in assay [14]; 0.959 in the assay with Lefty1; 1.09 in assay [16]. For the same compound, in [1], the composite Z-score is -0.259 (inactive). The z-score in [15] was 4.97; in assay [17] it was -2.22 (inactive).
